Screening results from PubChem.
Shown are actives, neighbours in structure and some others; about 3.1% of the full set was active somewhere.
TROY NFkB inh: inhibitors of TROY-dependent NF-kB signaling; AID 1347056; Q293 LMP1-TROYcd NF-kB luciferase reporter, 4 h; 360,000 tested, 0.98% active; inhibition, % at 10 µM;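 active means compounds whose plate-normalised and pattern-corrected inhibition of the luciferase reporter signal at the single screening dose is 50% or more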
PAX8 reporter: lowers PAX8-driven luciferase in RMG-I cells; RMG-I TPO-luciferase reporter, SteadyGlo, 24 h; inhibition, % at 12.6 µM; 360,000 tested, 1.2% active;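 active means mean replicate inhibition at least 60% with every replicate also reaching 60%; inconclusive means only one of the two criteria is met; inactive means mean below 60% and not all replicates reaching 60%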;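 further: luciferase light reporting Pax8 driven TPO promoter activity; plate controls were median of neutral control wells for no effect and mitoxantrone controls for full effect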
LGR2 antag: blocks bursicon-induced cAMP signaling via Drosophila LGR2; 380,000 tested, 0.35% active; HEK293 LGR2, CRE-luciferase, bursicon-stimulated, 4 h; inhibition, % at 9.99 µM;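 active means drop in luminescence signal, shown as inhibition above about 50% in the replicate tests, limit read from the data, passing the limit was not always enough; inconclusive means probably only some replicates passing the limit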;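 further: agonist challenge used bursicon conditioned medium at about half maximal strength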
EWS-Fli block: blocks EWS/Fli oncoprotein-driven transcription | inhibition, % at 12.6 µM | AID 651661 | 350,000 tested, 0.67% active | A673 NR0B1-luciferase reporter, viability-normalised;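 active means mean inhibition of at least 50% after viability correction, with every replicate also passing that limit; inconclusive means mean reaches 50% but only one of two replicates passes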;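 further: firefly luciferase signal divided by Alamar Blue viability fluorescence both relative to DMSO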
LMP1 NFkB inh: inhibitors of Epstein-Barr LMP1-induced NF-kappaB reporter; AID 504558; 350,000 tested, 0.69% active; inhibition, % at 12.5 µM; LMP1-induced NF-kappaB luciferase reporter cells, luminescence; in the data active means inhibition above about 41%; inconclusive means no clear call, values can overlap the other calls;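 further: 0% = neutral control wells and 100% = reference inhibitor control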
TWEAK Fn14 block: blocks TWEAK-Fn14 interaction in a reporter cell assay; AID 1159606; inhibition, % at 10 µM; 360,000 tested, 2% active; TWEAK-stimulated Fn14 reporter cells, luciferase luminescence, 8 h; in the data active means inhibition above about 50%
Starred values were filed as active, the others as inactive; u = inconclusive; x = not tested or not shown.

SMILES	TROY NFkB inh	PAX8 reporter	LGR2 antag	EWS-Fli block	LMP1 NFkB inh	TWEAK Fn14 block
Cc1cccc(C)c1-n1nnnc1C(c1cc2ccccc2o1)N1CCC(n2c(=O)[nH]c3ccccc32)CC1 (centres undefined)	77*	-23	78*	13	x	102*
Cc1cc(C(=O)CS(=O)(=O)c2ccccc2)cc(C)c1OC(=O)N(C)C	60*	-47	-75	-71	-15	30
N#CC(C#N)=Cc1ccc(O)c(O)c1	-14	17	26	8	-3	-5
CC(=O)O[C@@]12CO[C@@H]1C[C@H](OC1OCC(O)C(O)C1O)[C@@]1(C)C(=O)[C@H](O)C3=C(C)[C@@H](OC(=O)[C@H](O)[C@@H](NC(=O)c4ccccc4)c4ccccc4)C[C@@](O)([C@@H](OC(=O)c4ccccc4)C12)C3(C)C (some centres undefined)	-4	x	13	55*	-22	2
Cc1nc2ccccc2c(=O)n1-c1cc([N+](=O)[O-])cc([N+](=O)[O-])c1	5	1	2	9	4	-21
O=c1[nH]c2ccccc2n1C1CCN(Cc2ccc(-c3[nH]c4cc5ncnc5cc4nc3-c3ccccc3)cc2)CC1	1	72*	4	17	x	-34
O=C1NC(=O)N(C2CCCCC2)C(=O)C1C1c2ccccc2C(=O)N1Cc1ccccc1 (centres undefined)	7	x	5	x	78*	-1
O=C(O)[C@@H]1[C@@H](CO)[C@@H]2Cn3c(ccc(-c4ccncc4)c3=O)[C@H]1N2C(=O)C1CCCCC1	x	x	-2	-6	x	x
COCC#Cc1ccc([C@@H]2[C@H]3CN(C(=O)Cc4ccccn4)CCCCN3[C@H]2CO)cc1	x	-10	18	-11	x	x
Cc1ccccc1-n1c(C)nc2ccsc2c1=O	2	5	3	18	-4	55*
Cc1ccc(-c2cc(-c3ccc(C)cc3)[n+](-c3ccccc3)c(-c3ccc(C)cc3)c2)cc1	71*	x	x	x	45*	92*
CCCN1[C@@H]2Cn3c(ccc(-c4ccc(F)cc4)c3=O)[C@H]1[C@@H](C(=O)OC)[C@@H]2CO	x	4	-10	-3	x	x
CC(C)(C)c1cc(C=C(C#N)C#N)cc(C(C)(C)C)c1O	57*	109*	45	48	24	73*
COc1ccc(-c2ccc([C@@H]3[C@H]4CN(C(=O)Cc5ccncc5)CCCCN4[C@H]3CO)cc2)cc1	x	-20	4	3	x	x
COC(=O)C1=C(c2ccc(F)cc2OCc2ccccc2)C[C@@H]2CC[C@H]1N2C(=O)NCc1ccc(C(F)(F)F)cc1	17	88*	22	7	-2	45
Oc1cc(Cl)c(Cl)cc1Cl	x	-6	-14	2	x	x
COC(=O)[C@H]1[C@H](CO)[C@H]2Cn3c(ccc(C4=CCCCC4)c3=O)[C@@H]1N2Cc1ccccc1OC	x	3	6	-7	x	x
CC12CCC3C(CCC4(O)CC(O)CCC34C=O)C1(O)CCC2C1=CC(=O)OC1 (centres undefined)	46	101*	84*	52*	u	71*
COc1ccc(-c2cc(=Nc3cccc(C(=O)O)c3)c3cc(C)ccc3o2)cc1	21	-32	55*	14	-5	58*
Ic1ccccc1CN[C@@H]1C2CCN(CC2)[C@@H]1C(c1ccccc1)c1ccccc1	-9	14	70*	20	-17	-27
CCCN1[C@@H]2c3ccc(-c4cccc(C(=O)N(C)C)c4)c(=O)n3C[C@H]1[C@H](CO)[C@H]2C(=O)OC	x	-6	1	12	x	x
CC(=O)OC12COC1CC(O)C1(C)C(=O)C(O)C3=C(C)C(O)CC(O)(C(OC(=O)c4ccccc4)C21)C3(C)C (centres undefined)	-2	x	-22	73*	-5	32
Cn1ncnc2c(=O)n(C)c(=O)nc1-2	88*	x	x	x	90*	106*
COc1cc2c(c(OC)c1OC)-c1ccc(O)cc1[C@@H](NC(C)=O)CC2	7	90*	1	51*	9	-7
